# FMDV inh: High Throughput Screening for Foot and Mouth Disease Virus Antivirals. FMDV antiviral cell-based qHTS. Potency, µM (series often up to 57.9 µM), actives largely listed as inhibitors. 1.2% of 410,000 active; calls by dose curve; tested in HEK293T cells; note: read-out not given here; nearly all actives have a fitted effect of over 45% in size
# HCMV antiviral: qHTS Assay for inhibitors of the human cytomegalovirus (HCMV) | HFF cells, HCMV-luciferase reporter, 72 h; stronger effect = lower value | activity change, negative = inhibition, % at 57.5 µM | 4.5% of 410,000 active; in the data active = activity change below about -60%; inconclusive = no clear call, values can overlap the other calls; inactive = above about -39%
#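 Luciferase read-out from HCMV-luciferase-infected HFFs (MOI 1 PFU/cell) 72 h post infection at 37C; compounds added after 16 h cell attachment; activity normalized between buffer-only basal and Salinomycin (10uM) inhibitor controls.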
# Marburg entry inh: qHTS for inhibitors of binding or entry into cells for Marburg Virus | Marburg virus pseudotyped entry inhibition, cell reporter | Potency, µM (top dose mostly 37.8 µM), usual class: inhibitors | AID 540276, 2011 | 1.8% of 300,000 active; calls by dose curve; tested in HEK293 cells
# Giardia FBPA inh: qHTS Assay for Inhibitors of Fructose-1,6-bisphosphate Aldolase from Giardia Lamblia | A8B2U2 | AID 2451, 2010 | Potency, µM (titrated, usually from 59.6 µM), hits mostly inhibitors | 0.71% of 290,000 active | purified Giardia FBPA; note: nearly all actives have a fitted effect of over 55% in size
# Target sequence (A8B2U2 whole entry, looked up): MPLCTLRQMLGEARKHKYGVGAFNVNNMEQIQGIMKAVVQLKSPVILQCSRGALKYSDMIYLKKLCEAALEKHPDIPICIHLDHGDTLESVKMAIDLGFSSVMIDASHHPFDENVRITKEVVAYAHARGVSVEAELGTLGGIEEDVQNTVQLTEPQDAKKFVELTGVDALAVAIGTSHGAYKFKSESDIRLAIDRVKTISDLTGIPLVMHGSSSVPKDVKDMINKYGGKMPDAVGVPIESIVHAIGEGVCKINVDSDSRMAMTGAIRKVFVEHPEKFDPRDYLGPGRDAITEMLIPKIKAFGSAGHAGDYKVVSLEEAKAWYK
#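 Giardia FBPA (40 nM reagent) was preincubated 10 min at RT with compound (up to 57.5 uM final), then substrate plus GAPDH/TPI/NAD/arsenate coupling system with diaphorase/resazurin was added; resorufin fluorescence (525/598 nm) was read after 20 min.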
# Lassa entry inh: qHTS for Inhibitors of binding or entry into cells for Lassa Virus. Lassa virus pseudotype entry inhibition, cell reporter. Potency, µM (series often up to 37.9 µM), usual class: inhibitors. 1.2% of 300,000 active. AID 540256, 2011; calls by dose curve; tested in HEK293 cells; note: nearly all actives have a fitted effect of over 50% in size
# HCV inhibitor: qHTS Assay for Inhibitors of Hepatitis C Virus (HCV); 3.4% of 340,000 active; Huh7.5.1 HCVcc-Cre infection, luciferase reporter, 44 h; Potency, µM (top dose mostly 41.8 µM), usual class: inhibitors; AID 651820, 2012
#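 Seed cells (1,000/well) for 4 h; treat with compound and infect with HCVcc-Cre, moi about 0.5. Incubate 44 h, then detect luciferase activity.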
# Numbers stand for hits; . = inactive; ? = inconclusive; / = not tested or not shown; [ ] = remark or other dose. A selection: hits, their analogues and other compounds. The true share with any hit is near 8.3%. Unless noted, calls come from the whole dose curve; as a rule, active = well fitted curve in the direction sought with a large enough effect; inconclusive = small, poorly fitted or top-dose-only effect, or another doubt; inactive = no such curve, though single readings can be large; an effect the other way counts as inactive or inconclusive.
SMILES,FMDV inh,HCMV antiviral,Marburg entry inh,Giardia FBPA inh,Lassa entry inh,HCV inhibitor
Cc1cc(C)cc(NC(=S)Nc2cccc3cnccc23)c1,.,.,.,?,.,.
CC(=O)C1C(N2CC2)CC2C3CCC4=CC(=O)CCC4(C)C3CCC21C (centres undefined),.,-62.7,?,/,?,0.562µM
COc1ccc(-c2nc(CCNC(=O)c3cccs3)cs2)cc1OC,?,-84,/,/,?,/
O=C(CCS(=O)(=O)c1ccccc1)Nc1ccc(-c2nc3ccccc3s2)cc1,.,.,14µM,.,?,?
CC(C)=CCc1c2c(c3occ(-c4ccc(O)cc4)c(=O)c3c1O)C=CC(C)(C)O2,?,-105.7,/,.,/,?
O=c1cc(-c2cc3ccccc3oc2=O)c2ccc(O)cc2o1,.,/,/,.,/,/
COc1cccc(Cn2c(=O)c(-c3ccc(Cl)cc3)nc3cncnc32)c1,.,/,/,.,/,/
CCC(=O)N1CCN(c2ccc(NC(=O)c3ccco3)cc2Cl)CC1,.,.,.,.,?,.
Cc1ccccc1NC(=S)c1ccc2ccccc2n1,.,-63,/,.,/,?
Cc1c(C(=O)OCC2CCCO2)[nH]c2c1C(=O)CC(c1ccc(N(C)C)cc1)C2 (centres undefined),20µM,.,.,.,/,?
O=C(Cc1ccccc1)N1CCc2[nH]nc(-c3ccccc3)c2C1,.,.,?,.,11µM,.
C/C(=N\Nc1nncc2ccccc12)c1ccc(O)cc1,.,.,?,.,?,7.1µM
CNC(=O)c1ccsc1NC(=O)c1sc2ccccc2c1Cl,.,.,?,.,.,11.2µM
CCCCOc1cccc(C(=O)N(Cc2ccc(Br)o2)C2CCS(=O)(=O)C2)c1 (centres undefined),.,?,?,/,.,/
O=C(COc1ccccc1Cl)Nc1cc(NC(=O)COc2ccccc2Cl)cc(C(=O)O)c1,.,.,?,.,8.9µM,.
Cc1nc(C(F)(F)F)ccc1C(=O)N1CCC1(C)C(=O)NS(=O)(=O)c1cccc(F)c1 (centres undefined),.,.,/,/,/,/
COc1cccc(C(C(=O)NC(C)(C)C)N(CCC(C)C)C(=O)CCC(=O)Nc2cc(C)on2)c1OC (centres undefined),.,.,8.9µM,.,.,.
CC(=O)/C=C/c1ccc2ccccc2n1,?,-84,?,/,?,?
CC(C)NC(=O)CN1C(=O)c2ccccc2S1(=O)=O,.,.,?,.,.,.
COc1ccccc1N1CCN(C[C@@H](C(=O)NC(C)(C)C)c2ccccc2)CC1,.,/,/,.,/,/
Nc1ccccc1C(=O)OCC(=O)N1CCc2ccccc21,.,.,?,.,.,.
COc1cccc(N2CCN(C3=NS(=O)(=O)C(c4ccc(C)cc4)=C3C)CC2)c1,.,.,?,/,.,/
Cc1nn2c(=O)cc(COC(=O)c3ccc(NC(=O)C4CCCCC4)cc3)nc2s1,11.2µM,-64.6,/,/,.,/
COC(=O)[C@H]1[C@H](CO)[C@H]2Cn3c(cccc3=O)[C@@H]1N2Cc1cocn1,/,.,/,/,/,/
O=C1C(Nc2ccccc2)=CC(=O)c2ncccc21,?,/,/,.,/,/
SMILES,FMDV inh,HCMV antiviral,Marburg entry inh,Giardia FBPA inh,Lassa entry inh,HCV inhibitor
Cc1ccc(C)c(NC(=O)Cc2nc(CNCC(C)C)cs2)c1,.,.,7.9µM,.,.,.
Cc1ccc(-c2nnn(CC(=O)N(Cc3ccco3)C(C(=O)NC(C)(C)C)c3ccc(C)o3)n2)o1 (centres undefined),.,.,?,.,?,11µM
Cc1cc(C)nc(/N=C(\N)Nc2ccc(OCCC(C)C)cc2)n1,8.9µM,?,?,.,.,10µM
CC(C)c1nn2c(=O)cc(COC(=O)c3ccccc3NC(=O)c3cccc(Cl)c3)nc2s1,8.91µM,.,/,/,.,/
COc1ccc(Cl)cc1NC(=O)c1nn(-c2ccc(C)cc2)c(=O)n(C)c1=O,.,.,/,/,?,/
CCn1c(CN2CCN(c3cccc(Cl)c3)CC2)nc2c1c(=O)[nH]c(=O)n2C,.,.,.,/,?,/
Cc1cc(N2CCN(c3nc(-c4ccccc4)cs3)CC2)c2ccccc2n1,28.2µM,?,.,.,?,?
COC(=O)NC(C(=O)OC)(C(=O)OC)c1ccccc1,/,/,?,.,/,/
Cc1cc(Nc2cccc(Cl)c2)nc(N2CCOCC2)n1,.,.,?,.,.,?
CSCC[C@H](NC(=O)CN)C(=O)N[C@@H](CC(=O)O)C(=O)N[C@@H](CO)C(=O)N[C@@H](CC(C)C)C(=O)N[C@@H](C)C(=O)N[C@@H](Cc1ccccc1)C(=O)N[C@@H](CO)C(=O)NCC(=O)NCC(=O)N[C@@H](CC(C)C)C(N)=O,/,/,/,.,/,/
CCOC(=O)CCN1C(=O)[C@H]2[C@H]3[C@H](O)[C@H](O)C/C(=N\NC(=O)OCc4ccc(OC)cc4)[C@H]3CC[C@H]2C1=O,/,/,.,/,/,/
O=C(/C=C/c1ccc(S(=O)(=O)N2CCOCC2)cc1)NC(=S)NCCCn1ccnc1,.,-82,?,.,?,22µM
Cc1cccc(CS(=O)(=O)c2ncc(Cl)c(C(=O)Nc3nnc(C(C)C)s3)n2)c1,8.9µM,-100,?,/,?,11µM
CC(=O)Nc1cccc(NS(=O)(=O)Cc2ccc(Cl)cc2)c1,.,-66,.,.,.,.
COc1ccc(-c2nc3sc(CCNC(=O)Cc4ccccc4)c(C)n3n2)cc1,.,.,/,/,.,/
CC1CC(C)CN(S(=O)(=O)c2ccc(C(=O)N3CCCC3)cc2)C1 (centres undefined),.,?,.,/,.,.
CN1CCN(c2ncc3nc(-c4cccc(C#N)c4)c(=O)n(C)c3n2)CC1,.,/,/,.,/,/
Fc1ccc2nc(-c3ccccc3)ccc2c1,.,.,/,/,/,/
Cc1nnnn1/C(=C\c1ccccc1)C(=O)OCC(=O)NC1CCCCC1,8.91µM,.,11.2µM,/,?,.
COc1ccc(OC)c(/C=C(\C#N)c2nc(-c3ccc(F)cc3)cs2)c1,.,.,/,/,.,/
CCC/C=C(\CCC)C(NC(=O)c1ccccc1)c1ccc(C(=O)OC)cc1 (centres undefined),/,/,/,.,/,/
CCCCC[C@H](O)/C=C/C=C\C/C=C\C/C=C\CCCC(=O)O,/,/,/,.,/,/
Cc1nn(-c2ccccc2)c(Cl)c1C(=O)Nc1nnc(C2CCCCC2)s1,.,.,?,.,?,.
CCc1cc2c(=O)c(-c3ccc4c(c3)OCCO4)coc2c(CN2CCCCC2C)c1O (centres undefined),.,-62,?,.,?,6.3µM
O=C1c2ccccc2NC2(c3ccccc3)c3ccccc3-n3nncc3CN12 (centres undefined),/,.,/,/,/,/

# Screening data (PubChem BioAssay)
